Test results from PubChem BioAssay.
Activity calls are given as the source filed them.

Tests used:
[1] = system: Human papillomavirus type 1a protein E7 (residues 44-93); assay: HPV1a E7 fragment binders on microarrays, primary screen, biochemical, small-molecule microarray, residues 44-93, 635 nm fluorescence (AID 1108); settings: small-molecule microarray binding, fluorescence 635 nm; higher = more signal;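 also: E7 fragment applied at 1 µg/mL in TBST for 1 h at 4 C; score combines spot fluorescence with its signal to noise ratio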
[2] = modulators of HCV replicon luciferase signal, primary screen, HCV replication inhibitor project, Huh7 cells, luciferase reporter (AID 1109); settings: 48 h, higher = more signal;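 also: huh7 hepatoma cells harbouring a luciferase neomycin HCV replicon reporter; luciferase luminescence as measure of HCV replicon replication; test concentration not given here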
[3] = molecular target: Left-right determination factor 2 (Homo sapiens) (UniProt O00292); assay: LEFTY2 binders on small-molecule microarrays, primary screen, biochemical, small-molecule microarray, 635 nm fluorescence scan (AID 1110); settings: LEFTY2 binding, higher = more signal
[4] = molecular target: Calmodulin-1 (Homo sapiens) (UniProt P0DP23); assay: CALM1 binders on microarrays, EGTA buffer, profiling panel, biochemical, small-molecule microarray, Cy5-labelled CALM1 (AID 1111); settings: Cy5-CALM1 binding fluorescence, higher = more signal;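 also: labelled calmodulin applied in Tris saline Tween buffer holding calcium plus EGTA and DTT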
[5] = molecular target: Calmodulin-1 (Homo sapiens) (UniProt P0DP23); assay: calcium-bound CALM1 binders on microarrays, profiling panel, artefact control for SMM control-protein annotation, biochemical, small-molecule microarray, Cy5-labelled CALM1, plus calcium (AID 1112); settings: Cy5-CALM1 binding fluorescence, higher = more signal;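 also: score merges spot fluorescence with signal to noise from triplicate slides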
[6] = small-molecule microarray binders of probe aWnt5a, primary screen, biochemical, biotinylated probe, 635/667 nm fluorescence (AID 1113); settings: higher = more signal;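 also: score merges 667 nm fluorescence intensity with signal-to-noise per printed feature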
[7] = small-molecule microarray binders of probe aShh, primary screen, biochemical, biotinylated probe, 635/667 nm fluorescence (AID 1114); settings: higher = more signal;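 also: probe is biotin-labelled aShh protein from a stem cell growth factor screen; measures binding of labelled protein to compounds printed on the slide; score merges feature fluorescence at 667 nm with signal-to-noise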
[8] = small-molecule microarray binders of probe aNog, primary screen, biochemical, biotinylated probe, 635/667 nm fluorescence (AID 1115); settings: higher = more signal;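 also: probe is biotinylated aNog protein used at 0.15 µg/mL for 1 h at 4 C; z-score combines 667 nm fluorescence of each spot with its signal to noise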
[9] = molecular target: Torsin-1A-interacting protein 1 (Homo sapiens) (UniProt Q5JTV8); assay: LAP1 binders from COS7 cell lysate, primary screen, small-molecule microarray, 635/667 nm fluorescence (AID 1116); settings: COS7-hLAP1 lysate binding, 635 nm fluorescence, higher = more signal
[10] = molecular target: Alpha-bungarotoxin (Bungarus multicinctus) (UniProt P60615); assay: alpha-bungarotoxin binders on microarray, profiling panel, artefact control for SMM control protein annotation, biochemical, small-molecule microarray, Alexa647 label, 635/667 nm fluorescence (AID 1117); settings: alpha-BTX-A647 binding fluorescence, higher = more signal
Albumin (Bos taurus) = Albumin (Bos taurus) (UniProt P02769); assay: bovine serum albumin binders on microarray, profiling panel, artefact control for SMM control protein annotation, biochemical, small-molecule microarray, Alexa647 label, 635/667 nm fluorescence (AID 1118); settings: BSA-A647 binding, fluorescence 635 nm, higher = more signal;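 also: score merges 667 nm emission intensity and signal-to-noise per printed compound spot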
[11] = small-molecule microarray binders of probe aXIP, primary screen, biochemical, NeuroSMM set, 635/667 nm fluorescence (AID 1119); settings: higher = more signal, called active from +8 up or from −8 down;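 also: probe is the protein aXip251-270 applied at 1 µg/mL to compound-printed slides; binding of probe to printed compounds measured as 667 nm fluorescence plus signal to noise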
[12] = small-molecule binders of probe aNOTCH3, primary screen, biochemical, small-molecule microarray, 635/667 nm fluorescence (AID 1120); settings: higher = more signal;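 also: probe is a biotin-tagged antibody raised against NOTCH3 rather than NOTCH3 protein; score merges spot fluorescence near 667 nm with spot signal to noise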
[13] = small-molecule binders of probe aNOTCH2, primary screen, biochemical, small-molecule microarray, 635/667 nm fluorescence (AID 1121); settings: higher = more signal;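 also: score merges feature fluorescence read at 667 nm with its signal to noise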
[14] = molecular target: Carbonic anhydrase 2 (Homo sapiens) (UniProt P00918); assay: CAII small-molecule binders, profiling panel, biochemical, small-molecule microarray, Alexa647-labelled CAII (AID 1122); settings: CAII-A647 binding fluorescence, higher = more signal
[15] = COS7 lysate on small-molecule microarray, probe aHis, 635 nm (AID 1123); settings: COS7 cell lysate, fluorescence, higher = more signal;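 also: z-score combines 667nm fluorescence intensity with signal-to-noise per printed compound spot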
[16] = compound binding in COS7 lysate, probe aLAP1, primary screen, cell lysate, small-molecule microarray (AID 1124); settings: probe aLAP1, fluorescence, higher = more signal;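 also: lysate comes from COS7 cells expressing LAP1 and is applied at 0.3 µg/mL; score merges spot fluorescence near 667 nm with signal-to-noise over triplicate slides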
Sam68 (KHDRBS1) = assay: Sam68 small-molecule binders, primary screen, biochemical, small-molecule microarray, 635 nm fluorescence (AID 1125); settings: small-molecule microarray binding, higher = more signal;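 also: score merges 667 nm channel intensity with signal to noise over triplicate slides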
[17] = system: Chordin-like protein 2 (CHRDL2); assay: CHRDL2 small-molecule binders, primary screen, biochemical, small-molecule microarray, 635 nm fluorescence (AID 1126); settings: small-molecule microarray binding, fluorescence 635 nm; higher = more signal;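 also: printed compound slides probed with Chrdl2 protein at 4 µg/mL for 1 h at 4 C; score merges 667 nm emission intensity with signal to noise over three replicate slides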
[18] = molecular target: Concanavalin-A (Canavalia ensiformis) (UniProt P02866); assay: ConA small-molecule binders, primary screen, artefact control for SMM control protein annotation, biochemical, small-molecule microarray, Alexa647 label, 635 nm (AID 1127); settings: ConA-A647 binding fluorescence, higher = more signal;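 also: z combines 667 nm emission intensity with signal-to-noise across three replicate slides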
Sequence of Concanavalin-A (Canavalia ensiformis) (P02866 whole entry, looked up): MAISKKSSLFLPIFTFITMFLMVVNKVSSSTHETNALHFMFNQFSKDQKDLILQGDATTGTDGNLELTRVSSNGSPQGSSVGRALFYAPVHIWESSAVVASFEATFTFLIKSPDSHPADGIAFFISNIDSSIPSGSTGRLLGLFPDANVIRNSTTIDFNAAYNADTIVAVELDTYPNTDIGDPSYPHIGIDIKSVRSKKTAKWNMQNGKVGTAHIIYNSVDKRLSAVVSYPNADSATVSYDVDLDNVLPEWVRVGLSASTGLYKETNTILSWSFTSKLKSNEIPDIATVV

Sequence of Left-right determination factor 2 (Homo sapiens) (O00292 whole entry, looked up): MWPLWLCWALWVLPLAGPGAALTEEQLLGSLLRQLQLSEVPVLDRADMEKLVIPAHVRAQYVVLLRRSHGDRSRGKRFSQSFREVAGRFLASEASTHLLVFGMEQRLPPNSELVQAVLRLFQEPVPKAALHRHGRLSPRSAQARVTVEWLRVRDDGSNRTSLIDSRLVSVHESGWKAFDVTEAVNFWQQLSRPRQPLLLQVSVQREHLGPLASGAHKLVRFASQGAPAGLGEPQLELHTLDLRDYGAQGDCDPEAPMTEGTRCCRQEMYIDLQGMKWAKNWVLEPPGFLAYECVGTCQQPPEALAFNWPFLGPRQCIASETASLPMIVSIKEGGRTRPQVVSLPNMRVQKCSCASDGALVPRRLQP
Sequence of Torsin-1A-interacting protein 1 (Homo sapiens) (Q5JTV8 whole entry, looked up): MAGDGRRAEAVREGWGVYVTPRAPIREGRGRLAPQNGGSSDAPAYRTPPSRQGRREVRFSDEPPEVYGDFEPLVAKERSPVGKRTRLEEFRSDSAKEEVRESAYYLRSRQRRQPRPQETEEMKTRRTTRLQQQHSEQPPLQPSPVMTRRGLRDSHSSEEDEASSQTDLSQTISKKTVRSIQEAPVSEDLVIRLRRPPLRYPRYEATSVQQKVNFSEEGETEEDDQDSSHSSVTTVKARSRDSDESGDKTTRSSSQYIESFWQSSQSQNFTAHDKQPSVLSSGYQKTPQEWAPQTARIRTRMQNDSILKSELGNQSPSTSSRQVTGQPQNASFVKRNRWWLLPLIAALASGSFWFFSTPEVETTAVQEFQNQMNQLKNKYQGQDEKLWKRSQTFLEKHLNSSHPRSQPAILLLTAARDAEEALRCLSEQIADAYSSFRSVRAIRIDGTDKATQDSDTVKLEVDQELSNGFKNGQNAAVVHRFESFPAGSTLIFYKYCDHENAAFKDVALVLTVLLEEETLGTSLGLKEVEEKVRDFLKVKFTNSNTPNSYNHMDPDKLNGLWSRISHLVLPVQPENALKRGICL
Sequence of Alpha-bungarotoxin (Bungarus multicinctus) (P60615 whole entry, looked up): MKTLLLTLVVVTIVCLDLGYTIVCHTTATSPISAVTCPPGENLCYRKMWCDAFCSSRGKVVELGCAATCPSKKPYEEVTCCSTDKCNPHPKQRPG
Sequence of Albumin (Bos taurus) (P02769 whole entry, looked up): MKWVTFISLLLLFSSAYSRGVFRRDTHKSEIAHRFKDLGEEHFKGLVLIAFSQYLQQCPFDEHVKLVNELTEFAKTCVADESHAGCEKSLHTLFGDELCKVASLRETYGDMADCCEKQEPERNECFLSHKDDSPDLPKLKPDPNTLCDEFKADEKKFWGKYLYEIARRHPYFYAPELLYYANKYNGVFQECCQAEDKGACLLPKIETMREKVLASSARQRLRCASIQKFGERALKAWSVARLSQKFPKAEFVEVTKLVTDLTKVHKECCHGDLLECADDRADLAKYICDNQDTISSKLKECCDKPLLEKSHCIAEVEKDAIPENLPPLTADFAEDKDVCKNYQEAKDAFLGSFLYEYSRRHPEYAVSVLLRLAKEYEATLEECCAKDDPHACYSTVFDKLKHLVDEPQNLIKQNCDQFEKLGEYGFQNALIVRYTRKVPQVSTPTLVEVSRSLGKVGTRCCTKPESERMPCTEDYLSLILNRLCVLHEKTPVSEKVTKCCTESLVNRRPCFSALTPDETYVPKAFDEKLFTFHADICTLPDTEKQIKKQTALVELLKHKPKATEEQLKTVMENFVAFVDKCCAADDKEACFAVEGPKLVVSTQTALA

Row | SMILES | composite z-score [1] | z-score [2] | composite z-score [3] | composite z-score [4] | composite z-score [5] | composite z-score [6] | composite z-score [7] | composite z-score [8] | composite z-score [9] | composite z-score [10] | composite z-score (Albumin (Bos taurus)) | composite Z-score [11] | composite z-score [12] | composite z-score [13] | composite z-score [14] | composite z-score [15] | composite z-score [16] | composite z-score (Sam68 (KHDRBS1)) | composite z-score [17] | composite z-score [18]
1 | C=CCN1Cc2ccccc2[C@H]2OC(c3ccc(OCCCO)cc3)=N[C@@]2(CCS(=O)(=O)c2ccccc2)C1=O | 1.26 | -1.56 | 0.62 | 1.64 | 0.472 | 0.0704 | -0.0056 | -0.0831 | 1.49 | 1.21 | 0.465 | 1.79 (inactive) | 0.0562 | -0.0135 | 0.614 | 3.07 | 0.333 | 1.31 | 0.843 | 1.16
2 | C=CCC(OC(C)=O)[C@@H]1[C@@H](N(Cc2cc3ccccc3o2)C(=O)c2cccc3ccccc23)c2cc(OCCCO)ccc2N1C(=O)c1ccc2ccccc2n1 (stereo not given in full) | 0.193 | 0.0107 | 0.186 | -0.153 | 0.304 | -0.0346 | -0.0813 | -0.0381 | 0.615 | 0.0884 | 0.423 | -0.315 (inactive) | 0.0155 | -0.147 | 0.112 | -0.197 | 0.637 | 0.31 | 0.0615 | -0.495
3 | C=CCOC(=O)[C@H]1[C@@H]2C(=O)O[C@@H](c3ccccc3)[C@@H](c3ccccc3)N2[C@@H](c2ccc(OCCOC(=O)[C@H]3C[C@H]4C(=O)N[C@@H](CC(C)C)C(=O)N4[C@H]3c3ccc(O)cc3)cc2)[C@]12C(=O)Nc1ccccc12 | 1.42 | -1.75 | 1.44 | 0.538 | -0.273 | 0.0919 | -0.066 | -0.582 | 1.78 | 1.52 | -1.5 | 0.0398 (inactive) | 0.0695 | -0.0666 | 0.368 | 1.74 | 0.878 | 1.31 | 1.26 | 1.06
4 | O=C1[C@H]2C=C(I)[C@H](C[C@@H]2OCCCCCCO)[C@@]12CO2 | -1.14 | -2.67 | 0.687 | -1.08 | -1 | -0.152 | -0.0362 | -0.422 | -0.144 | 0.621 | 0.683 | 0.047 (inactive) | 0.0876 | -0.112 | 0.751 | -0.298 | -0.16 | -0.747 | 1.24 | -1.05
5 | CC(C)(C)N1CC=CC23O[C@@H]4/C=C\CCCOC(=O)C4[C@H]2C(=O)N(CCCO)[C@@H]3C1=O (stereo not given in full) | -0.751 | 0.0578 | 0.178 | -0.71 | -0.275 | -0.172 | -0.0192 | 0.185 | -1.37 | -1.62 | 0.706 | -0.191 (inactive) | 0.134 | -0.0846 | 0.866 | 0.644 | 0.818 | -0.446 | -1.44 | -1.02
6 | [N-]=[N+]=NCc1ccccc1[C@@H]1OC(c2ccc(OCCCO)cc2)=N[C@]1(Cc1ccccc1N=[N+]=[N-])C(=O)O | 0.98 | -0.909 | -0.0061 | 1.4 | 0.774 | 0.496 | 0.541 | 1.7 | 0.697 | 1.55 | 1 | -0.164 (inactive) | 0.663 | 0.481 | 0.566 | 2.4 | 0.262 | 1.31 | -0.126 | 1.13
7 | CN(C)CCCC[C@@H]1NC(=O)[C@@H]2C[C@H](C(=O)NCCCCCCNC(=O)CS)[C@H](c3ccc(O)cc3)N2C1=O | 1.16 | 0.278 | 1.24 | -0.383 | -0.199 | -0.275 | -0.124 | -0.0174 | 0.464 | 0.136 | -0.868 | 0.0804 (inactive) | -0.0682 | -0.112 | 0.538 | 1.06 | 0.338 | 0.952 | 1.15 | 1.08
8 | C=CCNC(=O)[C@H]1[C@@H]2C(=O)O[C@@H](c3ccccc3)[C@@H](c3ccccc3)N2[C@@H](c2ccccc2OCCO)[C@]12C(=O)N(C(=O)OCCOC)c1ccc(C#Cc3ccc(OC)cc3)cc12 | 1.39 | -2.79 | 0.342 | 1.39 | 0.37 | -0.152 | -0.0011 | 0.254 | 0.143 | 1.3 | 0.621 | -0.0052 (inactive) | -0.0613 | -0.146 | 0.609 | 1.94 | 1.1 | 1.24 | 0.0718 | 1.11
9 | CC(C)(C)OC(=O)CC[C@@]1(C(=O)NCCN2CCOCC2)N=C(c2ccc(OCCCO)cc2)O[C@@H]1c1ccccc1CN=[N+]=[N-] | 1.02 | -0.0116 | -0.345 | 1.98 | -0.0256 | 0.0219 | -0.324 | -0.481 | 0.462 | 0.519 | 0.812 | 2.03 (inactive) | 0.0488 | -0.112 | 0.245 | 1.17 | 0.59 | 0.696 | -0.743 | 1.08
10 | O=C1O[C@H](c2ccccc2)[C@H](c2ccccc2)N2[C@H]1[C@@H](C(=O)O)[C@]1(C(=O)Nc3ccc(C#CCCO)cc31)[C@H]2c1ccc(OCCO)cc1 | 1.12 | -0.534 | 0.453 | 1.05 | 0.532 | -0.0472 | -0.0769 | 0.133 | 1.65 | 2.47 | 0.316 | 0.0388 (inactive) | 0.0026 | 0.015 | 0.596 | 2.2 | 1.38 | 1.08 | 1.11 | 0.891
11 | COC(=O)[C@@]1(Cc2ccc(OC)cc2)[C@H]2c3cc(C(=O)N(C)C)[nH]c3C[C@H]2CN1C(=O)c1ccccc1 | -0.65 | -0.536 | -0.228 | -0.0912 | -0.242 | -0.176 | 0.128 | 0.516 | -0.223 | 0.0334 | 0.0277 | 0.184 (inactive) | -0.0477 | 0.013 | 0.742 | 0.1 | -0.106 | -1.13 | -0.372 | 0.0575
